We go through 21 molecules from PubChem BioAssay (NCATS).

By viability is commonly meant a read-out of living cells in per cent, often relative to untreated cells.

Experiment [1] concerns the target Cellular tumor antigen p53 (Homo sapiens) (UniProt P04637). The experiment in a line: Primary qHTS for small molecule compounds that upregulate eGFP-tagged delta133p53alpha (in N-terminal) cells. (AID 2060322). Further: nearly all actives have a fitted effect of over 75% in size. Further: potency means the concentration at half of the fitted maximal effect.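 On activation: series mostly up to about 56 µM; 0% = DMSO vehicle and 100% = reference activator.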 As to conditions: NCI-H358 eGFP-delta133p53alpha fluorescence, 24 h; activation: stronger effect = higher value. An outline of the steps: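 NCI-H358 cells pre-induced 24 h with 10 ng/ml doxycycline to express N-terminal eGFP-delta133p53alpha, then dosed 24 h at 37C without doxycycline; fixed, Hoechst-stained, GFP intensity by laser scanning cytometry, normalized to DMSO (0%) and 57.5 uM 5-azacytidine (100%).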
A general note: Quantitative high-throughput screening tests each substance at several concentrations.

Experiment [2] is described as follows: BET inhibitor-based combinations targeting novel dependencies in MECOM-rearranged (r) AML: SET-2 cell line (AID 2202231). Further: nearly all actives have a fitted effect of over 35% in size. Further: potency means the concentration at half of the fitted maximal effect.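 On viability: plate controls were DMSO treated cells for no effect and wells without cells for full effect.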 As to conditions: SET-2 AML cells viability, CellTiter-Glo luminescence, 48 h; viability: stronger effect = lower value, concentration not given here. In short, it runs like this: (§1)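 AML cell lines seeded at 500 cells/well, treated with 11-point dose curves for 48 h. Viability by CellTiter-Glo luminescence, normalised to DMSO and empty wells; activity expressed as AUC and per-cell-line Z-transformed AUC.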
In general terms: ATP-based viability assays read luminescence as a measure of living cells.

Experiment [3] can be described thus: BET inhibitor-based combinations targeting novel dependencies in MECOM-rearranged (r) AML: OCI-AML3 cell line (AID 2202232). Further: nearly all actives have a fitted effect of over 35% in size. Further: potency means the concentration at half of the fitted maximal effect.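 On viability (% of control): series mostly up to about 46 µM; plate controls were DMSO vehicle wells for no effect and wells without cells for full effect.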 As to conditions: Potency: OCI-AML3 viability. In short, it runs like this: as §1
Experiment [4] is described as follows: BET inhibitor-based combinations targeting novel dependencies in MECOM-rearranged (r) AML: MV-4-11 cell line (AID 2202233). Further: nearly all actives have a fitted effect of over 45% in size. Further: potency means the concentration at half of the fitted maximal effect.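 On viability, % of control: plate controls were DMSO for no effect and blank wells for full effect.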 In short, it runs like this: (§2)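 Cells at 500/well were exposed for 48 hr to MIPE v5.0 drugs as 11-point dose curves. Viability was read by CellTiter-Glo luminescence and normalized to DMSO and empty-well controls. Activity was expressed as AUC and per-cell-line Z-AUC.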

Experiment [5] concerns the target Retinaldehyde dehydrogenase 3 (Homo sapiens) (UniProt P47895). The experiment in a line: qHTS for Inhibitors of the Aldehyde Dehydrogenase Family (ALDH1A3) Primary screen (AID 2061315).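 Further: plate controls were DMSO vehicle for no effect and reference inhibitor for full effect.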
A short description of experiment [6]: BET inhibitor-based combinations targeting novel dependencies in MECOM-rearranged (r) AML: HNT-34 cell line (AID 2202234). Further: nearly all actives have a fitted effect of over 35% in size. Further: potency means the concentration at half of the fitted maximal effect.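 On viability (% of control): plate controls were vehicle wells for no effect and cell-free wells for full effect.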 In short, it runs like this: as §2
Experiment [7] in a line: BET inhibitor-based combinations targeting novel dependencies in MECOM-rearranged (r) AML: UCSD-AML1 cell line (AID 2202235). Further: nearly all actives have a fitted effect of over 40% in size. Further: potency means the concentration at half of the fitted maximal effect.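 On viability (% of control): series mostly up to about 46 µM; plate controls were DMSO vehicle wells for no effect and blank wells for full effect.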 In short, it runs like this: as §2
Experiment [8] can be described thus: BET inhibitor-based combinations targeting novel dependencies in MECOM-rearranged (r) AML: AML-191 cell line (AID 2202236; further: nearly all actives have a fitted effect of over 35% in size; further: potency means the concentration at half of the fitted maximal effect;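 on viability (% of control): plate controls were vehicle wells for no effect and wells without cells for full effect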). An outline of the steps:
as §1

A short description of experiment [9]: BET inhibitor-based combinations targeting novel dependencies in MECOM-rearranged (r) AML: AML-194 cell line (AID 2202237; further: nearly all actives have a fitted effect of over 40% in size; further: potency means the concentration at half of the fitted maximal effect;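 on viability (% of control): plate controls were vehicle wells for no effect and wells without cells for full effect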). In short, it runs like this: as §1

Several values for one entry are separate records, joined by “and”; a condition that tells them apart may be missing. Equal values may be shown once. Inconclusive results are not listed. A number with no mark means an inactive call. Activity calls are given as the source filed them. The call rests on the fitted dose curve; in most records, active means well fitted curve in the direction sought with a large enough effect; inconclusive means small, poorly fitted or top-dose-only effect, or another doubt; inactive means no such curve, though single readings can be large; an effect the other way counts as inactive or inconclusive.

Chain of Cellular tumor antigen p53 (Homo sapiens) (P04637 whole entry, looked up): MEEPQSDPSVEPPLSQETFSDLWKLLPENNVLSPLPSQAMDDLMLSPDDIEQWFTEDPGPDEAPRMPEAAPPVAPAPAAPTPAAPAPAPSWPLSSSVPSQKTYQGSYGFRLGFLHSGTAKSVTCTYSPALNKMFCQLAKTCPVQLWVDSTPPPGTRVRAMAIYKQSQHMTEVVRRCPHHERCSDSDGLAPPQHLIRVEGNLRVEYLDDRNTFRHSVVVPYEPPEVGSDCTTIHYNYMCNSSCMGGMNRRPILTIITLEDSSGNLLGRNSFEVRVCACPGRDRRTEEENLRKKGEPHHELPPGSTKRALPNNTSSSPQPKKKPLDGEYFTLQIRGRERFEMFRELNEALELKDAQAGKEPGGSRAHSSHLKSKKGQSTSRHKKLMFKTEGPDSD

Turning to `NC(=NCCCCCCN=C(N)N=C(N)Nc1ccc(Cl)cc1)N=C(N)Nc1ccc(Cl)cc1`, the activation in experiment [1] is 19.1%. The Potency is 26.3 µM (active) in [2], 18.6 µM (active) in experiment [3] and 20.9 µM (active) in [4].

In the case of `COc1ccc(-c2nc3ccc(C4=NNC(=O)CC4C)cc3[nH]2)cc1` (stereo not given), the activation in experiment [1] is 15.8%. Further, the Potency result in experiment [5] was “inactive”. Also, the Potency in experiment [3] was 18.6 µM (active); in experiment [4], 11.8 µM (active); in experiment [6], 8.33 µM (active); in [7], 11.8 µM (active).

As for `O=C(O)c1cn(C2CC2)c2cc(N3CCNCC3)c(F)cc2c1=O`, the activation in experiment [1] is 6.67%. In experiment [2], the viability was 109%. The viability (% of control) in [3] was 109% [at 8.46 µM]; in experiment [6] it was 97.3% [at 8.46 µM]; in experiment [7], 101% [at 8.46 µM]; in experiment [8], 102% [at 8.46 µM]; in [9] it was 113% [at 8.46 µM]. Besides, the viability, % of control in [4] was 112% [at 8.46 µM].

Take `COC(=O)Nc1cc(Nc2cc(NC3CC3)c3ncc(C#N)n3n2)c(Cl)c(N2CCN(C)CC2)c1`: the activation in experiment [1] was -10.3%. Also, the Potency was 2.95 µM (active) in experiment [2]; 3.32 µM (active) in experiment [3]; 0.833 µM (active) in experiment [4]; 1.32 µM (active) in experiment [6]; 2.63 µM (active) in [7]; 2.63 µM (active) in experiment [8].

In the case of `Cn1nnc2c(C(N)=O)ncn2c1=O`, in experiment [1], the activation was 0% and 2.62%. Also, the viability in [2] was 102%. The Potency result in experiment [3], in [4] and in experiment [6] was “inactive” throughout.

As to `O=NN(CCCl)C(=O)NC1CCCCC1`, the activation in [1] was -3.35% and 3.74%. In addition, the viability in experiment [2] is 112%. In addition, the Potency entry in experiment [3], in experiment [4], in experiment [6], in experiment [7] and in [8] was “inactive” each time.

Turning to `CCc1c2c(nc3ccc(OC(=O)N4CCC(N5CCCCC5)CC4)cc13)-c1cc3c(c(=O)n1C2)COC(=O)[C@]3(O)CC`, the activation in [1] is 14.2%. In addition, the Potency in [2] is 0.372 µM (active); in experiment [3] it was 0.186 µM (active); in experiment [4], 0.166 µM (active); in experiment [6], 0.105 µM (active); in experiment [7], 0.209 µM (active); in experiment [8] it was 0.235 µM (active). Besides, in experiment [9], the Potency was 0.332 µM (active).

For the molecule `NC(=O)C1CCCc2c1[nH]c1ccc(Cl)cc21` (stereo not given), the activation in experiment [1] was 10.6%. In experiment [2], the viability was 104%. The Potency result in experiment [3], in experiment [4] and in experiment [6] was “inactive” throughout.

On to `COc1ccc2cc3[n+](cc2c1OC)CCc1cc2c(cc1-3)OCO2`, for which, in experiment [1], the activation is -7.97%. In addition, the Potency was 16.6 µM (active) in experiment [2], 4.17 µM (active) in experiment [3], 5.9 µM (active) in experiment [4] and 23.5 µM (active) in experiment [6]. In experiment [7], the Potency result was “inactive”.

In the case of `O=C(NOCC(O)CO)c1cc(Br)c(F)c(F)c1Nc1ccc(I)cc1F` (stereo not given), the activation in experiment [1] was 6.51%. For the same molecule, the viability in experiment [2] is 95.8%. Also, the Potency was 0.0166 µM (active) in [3], 0.209 µM (active) in experiment [4] and 1.05 µM (active) in [6].

With `C[C@@H]1CN(c2c(F)c(N)c3c(=O)c(C(=O)O)cn(C4CC4)c3c2F)C[C@H](C)N1`, the activation in experiment [1] is 22.7%. In addition, the viability in experiment [2] is 102%. Further, the Potency entry in experiment [3], in [4], in experiment [6], in experiment [7] and in experiment [8] was “inactive” each time.

In the case of `Cn1cnc(=N)c2[nH]cnc21`, the activation in experiment [1] is 10.7%. For the same molecule, in experiment [2], the viability is 111%. Also, the Potency entry in experiment [3], in experiment [4], in experiment [6], in experiment [7], in experiment [8] and in experiment [9] was “inactive” throughout.

Take `CCOc1cc(C(C)(C)C)ccc1C1=N[C@@](C)(c2ccc(Cl)cc2)[C@@](C)(c2ccc(Cl)cc2)N1C(=O)N1CCN(CC(=O)N2CCOCC2)CC1`: in experiment [1], the activation was 35.5%. For the same molecule, in experiment [5], the Potency entry was “inactive”. The Potency in [3] was 11.5 µM (active); in [4] it was 1.63 µM (active); in [7], 4.09 µM (active); in experiment [8], 7.28 µM (active); in experiment [9] it was 9.17 µM (active).

Consider `COc1ccc2[nH]c(S(=O)Cc3ncc(C)c(OC)c3C)nc2n1` (stereo not given), for which the activation in experiment [1] is 10.7% and 10%. Also, the Potency result in experiment [5], in [7], in experiment [8] and in [9] was “inactive” in each case. Moreover, in experiment [2], the viability was 109%.

As for `C[C@@H]1CN(CC(=O)N2CC(C)(C)c3ncc(Cc4ccc(F)cc4)cc32)[C@@H](CN2CCOC[C@H]2C)CN1`, the activation in experiment [1] was -14.4%. Further, the viability in [2] was 86.9%.

As to `C[N+]1(C)[C@@H]2CC(OC(=O)[C@H](CO)c3ccccc3)C[C@H]1[C@@H]1O[C@@H]12` (stereo not given in full), the activation in [1] was -7.53%. The viability in experiment [2] is 116%. In addition, the Potency entry in experiment [3], in experiment [4], in experiment [6], in [7], in experiment [8] and in [9] was “inactive” each time.

As to `CN(c1ncccc1CNc1nc(Nc2ccc3c(c2)CC(=O)N3)ncc1C(F)(F)F)S(C)(=O)=O`, the Potency is 24.3 µM (active) in [1]; 6.61 µM (active) in [2]; 6.61 µM (active) in experiment [3]; 0.833 µM (active) in experiment [4]; 5.25 µM (active) in experiment [6]; 5.9 µM (active) in experiment [7]. Further, in [8], the Potency was 4.68 µM (active).

Regarding `OCCC#Cc1nc(-c2ccc(F)cc2)c(-c2ccncc2)n1CCCc1ccccc1`, the activation in experiment [1] was 17.2%. For the same molecule, in experiment [2], the viability is 100%.

`CN(C)S(=O)(=O)c1ccc2c(c1)C(=Cc1cc3c([nH]1)CCCC3)C(=O)N2`: the Potency in experiment [1] is 1.37 µM (active); in experiment [3], 5.9 µM (active); in experiment [4] it was 2.09 µM (active). Also, in experiment [2], the viability was 101%.

For `Oc1cc(-c2nc(-c3ccccc3)[nH]c2-c2ccncc2)ccc1Cl`, in experiment [1], the activation is 22.4%. In addition, the Potency result in experiment [5] was “inactive”. Also, the Potency is 4.17 µM (active) in experiment [3], 14.8 µM (active) in experiment [4] and 7.42 µM (active) in experiment [6].

Regarding `Nc1nc(-c2nn(Cc3ccccc3F)c3ncccc23)nc(N)c1N1CCOCC1`, the activation in experiment [1] was 6.49%. Further, the viability in experiment [2] was 123%. Also, the Potency in [3] was 0.0018 µM (active). Besides, the Potency result in [4], in experiment [6], in [7], in [8] and in experiment [9] was “inactive” in each case.
